This note sets out measurements from PubChem BioAssay (NCATS).

The structures appear in SMILES notation. Inconclusive results are not listed. The source made the active and inactive calls. The call rests on the fitted dose curve; in most records, active means well fitted cell-killing curve with a large enough effect; inconclusive means small, poorly fitted or top-dose-only effect; inactive means flat fitted curve, though single readings scatter.

The assay in a line: HepG2 cells viability qHTS for Zika virus inhibitors (AID 1347168). As to conditions: Zika counter-screen; series mostly up to 45.9 µM. In a few lines: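 Luminescent ATP readout (CellTiter Glo) after 30 min at 37 degrees C gives viability; cells in DMEM + 4% FBS were treated 24 to 48 hours with compound, following overnight attachment.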
For orientation: Quantitative high-throughput screening tests each substance at several concentrations.
Turning to `CCn1cc(C(=O)O)c(=O)c2cc(F)c(N3CCNC(C)C3)c(F)c21` (stereo not given), the compound was called inactive. As for `Cc1[nH]c(=O)c(C#N)cc1-c1ccc2nccn2c1`, the compound was classed as inactive. With `Cc1[nH]c(=O)c(C#N)cc1-c1ccncc1` the entry was “inactive”; with `O=C(C1CC1)N1CC[C@@H](Cn2c(-c3ccc(-c4ccc5occc5c4)cc3)nc3cnccc32)C1`, “inactive”; with `O=c1n(CCCN2CCN(c3cccc(Cl)c3)CC2)nc2ccccn12`, “inactive”.

`CCCc1nc2c(C)cc(-c3nc4ccccc4n3C)cc2n1Cc1ccc(-c2ccccc2C(=O)O)cc1`: the call was inactive. With `Cn1cnc([N+](=O)[O-])c1Sc1ncnc2nc[nH]c12` the entry was “inactive”; with `COCC(=O)NCC=Cc1ccc2ncnc(Nc3ccc(Oc4ccc(C)nc4)c(C)c3)c2c1`, “inactive”; with `CCCCNc1cc(C(=O)O)cc(S(N)(=O)=O)c1Oc1ccccc1`, “inactive”.

With `COc1ccc(-c2ccc3c(N4CCOCC4)nc(N4C[C@@H](C)O[C@@H](C)C4)nc3n2)cc1CO`, the outcome was inactive.
